This assay has as its system RIVA. Briefly: growth inhibition by drug plus 177Lu-lilotomab satetraxetan (1 - RLU/untreated control) (fraction); higher = stronger inhibition. The following applies: 177Lu-lilotomab satetraxetan 0.5 ug/ml. On the procedure:
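RIVA (RI-1) ABC-DLBCL cells were pretreated or not for 18 h with 0.5 ug/ml 177Lu-lilotomab satetraxetan (600 MBq/mg), washed and seeded (3000 cells/well) on 384-well plates pre-printed with the Selleck Cambridge Cancer Compound library. Viability was read by RealTime-Glo luminescence on days 3-6 after seeding. Effect = 1 - RLU/mean RLU of the 48 untreated no-drug control wells per plate; Bliss score = (M-E)/(1-Fa).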

Regarding `O=C(Nc1cccnc1)N1CCC(Cc2cccc(Oc3ccc(C(F)(F)F)cn3)c2)CC1`, the “growth inhibition by drug plus 177Lu-lilotomab satetraxetan” value (“growth inhibition” below) by setting is: (10 nM, time (day): 3) 0.71; (10 nM, time (day): 4) 0.692; (10 nM, time (day): 5) 0.714; (10 nM, time (day): 6) 0.718; (100 nM, time (day): 3) 0.554; (100 nM, time (day): 4) 0.566. Further, the “growth inhibition” value is, setting by setting: (100 nM, time (day): 5) 0.583; (100 nM, time (day): 6) 0.595.
Take `Cc1cc(O)c2c(c1)C(=O)c1cccc(O)c1C2=O` [Chrysophanic acid (Chrysophanol)]: the “growth inhibition” value is, setting by setting: (10 nM, time (day): 3) 0.425; (10 nM, time (day): 4) 0.48; (10 nM, time (day): 5) 0.511; (10 nM, time (day): 6) 0.511; (100 nM, time (day): 3) 0.489; (100 nM, time (day): 4) 0.543. The “growth inhibition” value (100 nM, time (day): 5) is 0.559 and the “growth inhibition” value (100 nM, time (day): 6) came out at 0.574.
On to `Cc1nn(-c2ccccc2)c(C)c1C=NN1CCN(Cc2ccccc2)CC1`, for which the “growth inhibition” value reads like this: (10 nM, time (day): 3) 0.275; (10 nM, time (day): 4) 0.414; (10 nM, time (day): 5) 0.437; (10 nM, time (day): 6) 0.459; (100 nM, time (day): 3) 0.295; (100 nM, time (day): 4) 0.4. In addition, the “growth inhibition” value (100 nM, time (day): 5) came out at 0.397 and the “growth inhibition” value (100 nM, time (day): 6) is 0.389.
As to `CN(C)Cc1ccc(-c2nc3cccc4c3n2CCNC4=O)cc1`, the “growth inhibition” value turned out to be 0.564 (10 nM, time (day): 3); 0.632 (10 nM, time (day): 4); 0.638 (10 nM, time (day): 5); 0.652 (10 nM, time (day): 6); 0.585 (100 nM, time (day): 3); 0.642 (100 nM, time (day): 4). Moreover, the “growth inhibition” value runs as follows: (100 nM, time (day): 5) 0.654; (100 nM, time (day): 6) 0.657.
Take `O=C(O)CC[C@H]1CC[C@@](c2cc(F)ccc2F)(S(=O)(=O)c2ccc(Cl)cc2)CC1`: the “growth inhibition” value by setting is: (10 nM, time (day): 3) 0.613; (10 nM, time (day): 4) 0.631; (10 nM, time (day): 5) 0.645; (10 nM, time (day): 6) 0.643; (100 nM, time (day): 3) 0.453; (100 nM, time (day): 4) 0.522. Besides, the “growth inhibition” value stood at 0.543 (100 nM, time (day): 5) and 0.556 (100 nM, time (day): 6).

Values taken from the supplement of paper PMC6897291.
